HepG2 tox – counter-screen for TGF-b inhibitors: cytotoxicity in HepG2 cells. HepG2 CAGA-GFP viability, ATP luminescence, 18 h. actives 0.76% (n = 410,000). AID 588856. Potency, µM (highest dose often 46.1 µM), inactives show top-dose activity change, negative = cytotoxicity, actives largely listed as cytotoxic; note: potency is the fitted concentration of half-maximal effect
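CellTiter-Glo luminescence gave cytotoxicity after 18 hours at 37 degrees C. The cells were HepG2 CAGA-GFP in 1% FBS DMEM, stimulated with 500 pg/mL TGF-beta after compound addition. %Activity was normalised to no-cell wells (complete cell-killing) and DMSO (no toxicity), and curves were fitted and classified.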
Six1-Eya2 inh – inhibitors of human Six1/Eya2 interaction | Q15475+O00167 | AlphaScreen GST-Six1/His-Eya2 binding, biochemical; active compounds read low | activity change, % (concentration not given with the values) | actives 0.56% (n = 360,000) | AID 651725; in the data active = activity change below about -65%; inconclusive = mostly about -30% to -63%; note: % is set by controls: 0 for no effect and ±100 for the full control effect
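Homogeneous AlphaScreen proximity assay pairing GST-Six1 with His-tagged Eya2 (added as 5X mix: 250 nM and 500 nM) in 50 mM Tris pH 8.0, 300 mM NaCl, 1 mM TCEP. Glutathione donor and nickel acceptor beads; 1 h, 37 °C, dark.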
ATXN2 expr inh – inhibitors of ATXN2 expression | actives 0.72% (n = 360,000) | HEK-293 ATXN2-luciferase reporter, luminescence, 24 h | Potency, µM (doses to about 57 µM), inactives show at the top dose activity change, negative = inhibition, most hits filed as inhibitors; note: potency is the fitted concentration of half-maximal effect; % is set by controls: 0 for no effect and ±100 for the full control effect; nearly all actives have a fitted effect of over 55% in size
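qHTS (up to 57 uM final) was run with 24 h compound exposure of reporter cells at 37 °C. Each well was multiplexed: SteadyGlo luminescence measured ATXN2-luciferase expression after a fluorogenic Gly-Phe-AFC viability readout (25 uM final).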
ATXN viability – cell viability loss in ATXN counter-screen; S2 cells (HEK-293 line with an ATXN2-luciferase reporter) viability, CellTiter-Fluor protease fluorescence, 24 h; Potency, µM (top dose mostly 56.7 µM), usual class: cytotoxic; actives 0.49% (n = 400,000); AID 651635; note: potency is the fitted concentration of half-maximal effect; nearly all actives have a fitted effect of over 40% in size
TGFb SMAD3 inh – TGF-b pathway inhibition; HepG2 CAGA-GFP TGF-b/SMAD3 reporter, GFP fluorescence, 18 h; TGF-beta stimulated, 500 pg/mL final; Potency, µM (top dose mostly 46.1 µM), inactives show at the top dose activity, negative = inhibition, actives largely listed as inhibitors; actives 1.2% (n = 410,000); AID 588855; note: potency is the fitted concentration of half-maximal effect; % is set by controls: 0 for no effect and ±100 for the full control effect; nearly all actives have a fitted effect of over 65% in size
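HEPG2 CAGA-GFP cells (1000/well, DMEM with 1% FBS) were pre-incubated 2 h at 37 degrees C, given compound by pin tool, then stimulated with TGF-beta at 500 pg/mL final for 18 h before per-cell GFP fluorescence imaging.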
CtBP-E1A blk – blocks the CtBP interaction with E1A; activity change, % (test concentration not listed); AlphaScreen GST-E1A/His-CtBP binding, 1536-well; active compounds read low; actives 0.49% (n = 340,000); AID 651724; in the data active = activity change below about -65%; inconclusive = mostly about -30% to -63%; note: % is set by controls: 0 for no effect and ±100 for the full control effect
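Homogeneous bead-based format: GST-tagged E1A captured on glutathione donor beads, His-tagged CtBP on nickel acceptor beads; compounds precede bead addition by 2 h at 37 °C.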
* = called active by the depositor; i = inactive; ? = inconclusive; nt = no result given; [ ] = another dose, or the depositor's remark. Most compounds without a hit are left out; they make up all but 2.8% or so of the library. Unless noted, calls come from the whole dose curve; as a rule, active = well fitted curve in the direction sought with a large enough effect; inconclusive = small, poorly fitted or top-dose-only effect, or another doubt; inactive = no such curve, though single readings can be large; an effect the other way counts as inactive or inconclusive.

SMILES	HepG2 tox	Six1-Eya2 inh	ATXN2 expr inh	ATXN viability	TGFb SMAD3 inh	CtBP-E1A blk
O=C(NNC(=S)NC(=O)c1ccccc1)c1ccc([N+](=O)[O-])cc1	-49%	5	nt	i	-21%	nt
Cc1ccc(OCC(=O)Nc2ccc(Cl)cc2)c(-n2nc3ccccc3n2)c1	-36%	6	35µM*	nt	5%	8
O=C(OCC1(COC(=O)c2cccnc2)CCCC(COC(=O)c2cccnc2)(COC(=O)c2cccnc2)C1O)c1cccnc1	nt	nt	-1%	i	nt	nt
C/C(=N\NC(=S)NC1CCCCC1)c1ccc(Cl)c(Cl)c1	1%	-4	9%	i	-15%	-3
CC(=O)Nc1ccc(Sc2ccc([N+](=O)[O-])o2)cc1	20µM*	-8	?	?	?	-15
CCc1ccc2c(c1)C(=O)c1ccccc1C2=O	9%	?	72%	i	2%	?
Cc1c(C(=O)N2CC3CCC2C3)sc2ncnc(NCc3ccco3)c12 (configuration not stated)	nt	nt	nt	i	nt	nt
Cc1ccccc1CN1[C@H]2CCCC[C@@H]2OCCS1(=O)=O	18%	nt	nt	nt	2%	nt
O=C(NC(=S)NNC(=O)c1ccccc1O)c1cccs1	-29%	-82*	-21%	i	-5%	-95*
Cc1cc2c(C)cc(=O)[nH]c2cc1NC(=O)CCl	-66%	7	nt	11µM*	?	-6
COc1ccc(NC(=S)NC(NC(=O)c2ccc(Cl)cc2Cl)C(Cl)(Cl)Cl)c([N+](=O)[O-])c1 (configuration not stated)	-43%	-18	?	?	11µM*	8
N=C(N)c1ccc(OCCCOc2ccc(C(=N)N)cc2Br)c(Br)c1	nt	nt	nt	i	nt	nt
CC(C)OCCCNC(=O)CN1C(=O)c2ccccc2Sc2ncccc21	0%	nt	4%	i	9%	nt
Cc1nnc(SCC(=O)Nc2nccs2)o1	-21%	?	-2%	i	-27%	-73*
COc1ccc(CCNC(=O)CCc2c(C)nc3c4c(C)cc(C)nc4nn3c2C)cc1OC	1%	nt	-5%	?	0%	nt
COc1ccc(OCCNC(=O)C2(C)CCN2Cc2ccc(SC)cc2)cc1 (configuration not stated)	-19%	-15	?	i	?	-18
CC1=C(C(=O)OC2CCCCCCC2)C(c2cc3c(cc2Br)OCO3)CC(=O)N1 (configuration not stated)	16µM*	-8	?	i	?	1
COc1ccc2c(Sc3ccc(Cl)cc3)c(C(=O)NCCCN3CCCCC3)[nH]c2c1	16µM*	nt	25µM*	nt	?	nt
O=c1cc2oc3cc(O)c(O)cc3c(-c3ccccc3[N+](=O)[O-])c-2cc1O	-15%	-71*	nt	16µM*	-24%	nt
O=C(CCCl)NCc1ccccc1	nt	nt	-2%	i	nt	nt
CCn1c(/C=C/Nc2ccccc2)[n+](CC)c2ccc(Cl)cc21	-12%	-8	-13%	?	-1%	5
Cc1c(C(=O)c2no[n+]([O-])c2C(=O)c2cnn(C)c2C)cnn1C	11µM*	1	?	nt	7.9µM*	1
CCOCCCNCc1ccc(OC)c(OC)c1	0%	1	4%	i	-10%	1
Cc1cccc(Cn2cc(C(=O)Nc3ccc(F)c(C(F)(F)F)c3)ccc2=O)c1	-60%	nt	nt	nt	?	nt
COc1ccc(C2c3ccc4ccccc4c3Oc3ncn(CCCO)c(=N)c32)cc1 (configuration not stated)	-117%	2	25µM*	nt	?	-17
OCCCn1c(-c2ccc(F)cc2)csc1=Nc1ccc(F)cc1	-40%	nt	-1%	?	?	nt
CCC(=O)N1CCN(c2ccc(NC(=O)c3cc4ccccc4o3)cc2Cl)CC1	-34%	1	?	?	?	-10
CCc1ccc(OCC(=O)NC(NC(=S)Nc2ccc(C)cc2C)C(Cl)(Cl)Cl)cc1 (configuration not stated)	11µM*	-9	?	?	11µM*	6

Screening results: PubChem BioAssay, National Center for Advancing Translational Sciences (NCATS)
